Only some compounds are listed: those with a hit (about 6.9% of all), similar ones and a draw of the others.
MCF10A rerep: inducers of DNA re-replication in MCF 10A breast cells; MCF 10A DNA re-replication, Hoechst nuclear intensity, 48 h; Potency, µM (series often up to 46.1 µM), without a hit: at the highest dose activity, positive = re-replication, actives largely listed as activators; actives 2.9% (n = 350,000); also: potency is read from the fitted curve at half-maximal effect; % of control where 0% means no effect; nearly all actives have a fitted effect of over 50% in size
S-ASM inh: human S-ASM enzyme inhibition; Potency, µM (highest dose often 57.5 µM), for the others: top-dose activity change, negative = inhibition, actives largely listed as inhibitors; placental ASM, HMU-PC fluorogenic substrate, 60 min; actives 0.006% (n = 340,000); also: potency is read from the fitted curve at half-maximal effect
Target sequence (P17405 47-631 limits assumed): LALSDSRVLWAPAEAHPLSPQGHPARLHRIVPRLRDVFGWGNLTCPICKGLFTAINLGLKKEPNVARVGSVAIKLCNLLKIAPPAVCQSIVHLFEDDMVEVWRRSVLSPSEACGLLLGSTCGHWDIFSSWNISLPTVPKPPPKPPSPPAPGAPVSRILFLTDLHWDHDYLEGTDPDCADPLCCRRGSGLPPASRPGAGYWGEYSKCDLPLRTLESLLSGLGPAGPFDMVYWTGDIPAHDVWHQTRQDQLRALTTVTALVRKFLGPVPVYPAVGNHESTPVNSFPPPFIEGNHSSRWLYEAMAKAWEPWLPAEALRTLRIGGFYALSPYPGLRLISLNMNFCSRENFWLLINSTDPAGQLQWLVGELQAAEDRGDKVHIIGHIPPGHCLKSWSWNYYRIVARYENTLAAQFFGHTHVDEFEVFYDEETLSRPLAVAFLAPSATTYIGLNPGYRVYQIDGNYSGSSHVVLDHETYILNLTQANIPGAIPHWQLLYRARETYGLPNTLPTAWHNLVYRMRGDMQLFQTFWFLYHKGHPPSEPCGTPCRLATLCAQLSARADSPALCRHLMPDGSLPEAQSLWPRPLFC
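Human placenta-derived ASM preincubated with compound 10 min at room temperature, then reacted with 9 uM (final) fluorogenic HMU-PC substrate for 60 min at 37 C. Stop solution raises pH to 10; fluorescence read at Ex 386/Em 447 nm.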
Giardia killer: kills Giardia lamblia | Giardia lamblia trophozoite viability | activity change, % at 7.66 µM, hits read low | actives 0.15% (n = 340,000) | AID 540267; in the data active = activity change below about -80%; inconclusive = between about -30% and that limit;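 also: parasites exposed to compound for two days anaerobically before the ATP read; % is scaled to controls: 0 for no effect and ±100 for the full control effect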
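ATP-content bioluminescence gauges trophozoite survival. Cells (100/well) receive compound and incubate anaerobically for 48 hrs at 37 deg C; detection reagent follows for 15-30 min at room temperature.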
KB-V1 cytotox: KB-V1 MDR subline cytotoxicity; KB-V1 MDR cells viability, CellTiter-Glo, 72 h; Potency, µM (series often up to 46.1 µM), usual class: cytotoxic; AID 1347076; actives 3.4% (n = 400,000); also: potency is read from the fitted curve at half-maximal effect; % is scaled to controls: 0 for no effect and ±100 for the full control effect; nearly all actives have a fitted effect of over 60% in size
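KB-V1 MDR subline cells in DMEM (phenol-red free, 10% FBS) exposed to compounds in qHTS concentration series for 72 h at 37 degrees C. Viability read by CellTiter-Glo luminescence; concentration-effect curves fitted after normalization and correction.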
KB-3-1 tox: kills parental KB-3-1 adenocarcinoma cells. KB-3-1 viability, CellTiter-Glo ATP luminescence, 72 h. Potency, µM (top dose mostly 46.1 µM), hits mostly cytotoxic. actives 1.4% (n = 400,000). AID 1347075; also: potency is read from the fitted curve at half-maximal effect; % is scaled to controls: 0 for no effect and ±100 for the full control effect; nearly all actives have a fitted effect of over 60% in size
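Parental KB-3-1 adenocarcinoma cells in phenol-red-free DMEM with 10% FBS were pin-treated with compounds at several concentrations, incubated 72 h at 37 °C, and viability read by CellTiter-Glo luminescence; concentration-effect curves were fitted after normalization.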
SW480 rereplic: induces DNA re-replication in SW480 colon adenocarcinoma cells. SW480 DNA re-replication, Hoechst DNA content imaging, 48 h. Potency, µM (series often up to 46.1 µM), for the others: at the top dose re-replication activation, hits mostly activators. actives 1.8% (n = 340,000). AID 624297; also: potency is read from the fitted curve at half-maximal effect; % of control where 0% means no effect; nearly all actives have a fitted effect of over 55% in size
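First, 250 cells per well were seeded. Next, compound or vehicle (23 nL) was pinned in, plates sat 48 hr at 37 C. Finally Hoechst was added for 40 min before fluorescence scanning.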
The depositor's hits bear a star; i = inactive; u = inconclusive; x = no result given; ! = not confirmed by another sample; [ ] = remark or other dose. Unless noted, calls follow the shape of the dose curve; as a rule, active = well fitted curve in the direction sought with a large enough effect; inconclusive = small, poorly fitted or top-dose-only effect, or another doubt; inactive = no such curve, though single readings can be large; an effect the other way counts as inactive or inconclusive.

SMILES	MCF10A rerep	S-ASM inh	Giardia killer	KB-V1 cytotox	KB-3-1 tox	SW480 rereplic
O=C(Nc1ccc2nc3n(c(=O)c2c1)CCCC3)c1cc([N+](=O)[O-])ccc1F	15µM*	30%	8	16µM*	i	15µM*
Cn1nnnc1SCCCNCc1ccc(-c2ccc(F)c(Cl)c2)o1	x	x	x	i	i	x
CC(=O)N1c2ccc(C)cc2Sc2c1ccc1ccccc21	21µM*	-5%	-18	i	i	u
COc1ccc(S(=O)(=O)N2CCCCCC2)cc1C(=O)N(C)CC(=O)Nc1ccc(Cl)c(Cl)c1	-13%	-11%	-5	i	i	-24%
O=C1c2ccccc2NC(c2ccccc2O)N1Cc1ccco1 (configuration not stated)	x	x	-23	i	i	x
N=c1ccn2c(n1)OC1C(O)[C@@H](CO)O[C@H]12 (some centres not stated)	x	x	8	x	x	x
COCCn1c(=N)c(C(=O)NCCc2ccc(OC)cc2)cc2c(=O)n3cccc(C)c3nc21	u	74%	-13	i	i	u
Cc1cccc(NC2=C(Cl)C(=O)OC2OC(=O)c2ccco2)c1 (configuration not stated)	u	-2%	15	i	i	4.6µM*
CC(C)CCCCCCCCCCCCC(=O)NCC(=O)NC1C(C)OC(Nc2ncnc3nc[nH]c23)C(O)C1O (configuration not stated)	23%	-7%	4	u	0.01µM*	30%
CCOc1ccc(C(=O)OCC(=O)N2CC(C)OC(C)C2)cc1OCC (configuration not stated)	5%	3%	-6	i	i	-16%
Cc1ccc(Cl)cc1Nc1nn2c(=O)c3ccc(C(=O)NC4CCCCC4)cc3nc2s1	x	x	x	i	i	x
O=C(Nc1ccc(N2CCCCC2)c(Cl)c1)c1ccc2c(c1)OCCO2	u	21%	19	u	16µM*	-2%[9.22 µM]
Cc1ccc(C#N)c(SCc2nnc(-c3ccc(Cl)cc3)o2)n1	0.73µM*	381%	-19	12µM*	i	2.3µM*
COC(=O)c1c(N)n(CCCN2CCOCC2)c2nc3ccccc3nc12	u	i	2	i	i	u
COc1ccc(NC(=O)/C(C#N)=C\C=C\c2ccco2)cc1	12µM*	-15%	-21	10µM*	7.3µM*	x
Cc1ccc(NS(=O)(=O)c2ccc3c(c2)NC(=O)CCS3)c(Br)c1	0%	1%	-5	23µM*!	u	6%
CCN1C(Br)=CCc2ccccc21	x	x	x	u	i	x
c1ccc2c(c1)CCCN2c1nc(N2CCOCC2)nc(N2CCOCC2)n1	0%	-1%	-18	i	i	-35%
COc1cccc(-c2nnc(NC(=O)c3cccc(F)c3)o2)c1	23µM*	5%	-1	u	i	21%
CCN(CC(=O)Nc1ccc(OC)cc1)C(=O)Cc1coc2cc(C)c(C)cc12	-1%	-4%	-12	16µM*	i	-1%
Cc1cccc(Cn2c(=O)n3nc(-c4ccccc4)nc3c3ccccc32)c1	x	x	x	u	i	x
Cc1cccc(-n2c3nc(=O)n(C)c(=O)c-3cc3c(Cl)cccc32)c1C	x	x	x	i	i	x
CCc1nnc(NC(=O)CSc2nc(C)cc(C)c2C#N)s1	u	-1%	u	i	i	20%
CC(C)(C)OC(=O)N1CC=C2C(C#N)=C(N)C(C#N)(C#N)[C@H](c3cccnc3)[C@H]2C1	2%	118%	-15	u	u	-2%
CCCOc1ccc(-c2nonc2NC(=O)COc2ccc(C)cc2)cc1OCCC	x	x	x	i	i	x
SMILES	MCF10A rerep	S-ASM inh	Giardia killer	KB-V1 cytotox	KB-3-1 tox	SW480 rereplic
CCC1SC2=NC(C)=C(C(=O)OC)C(c3ccc(C)cc3)N2C1=O (configuration not stated)	-2%	-6%	-4	i	i	1%
CSc1ccccc1NC(=O)Nc1cccc(Cl)c1C	-2%	-4%	-21	i	i	-2%
O=c1c2ccccc2c(-c2ccc(O)cc2)nn1-c1cccc(C(F)(F)F)c1	u	-18%	21	13µM*	u	u
Cc1ccc(CNC(=O)c2cn(C)c3ccc(S(=O)(=O)N4CCC(C)CC4)cc3c2=O)cc1	x	x	x	i	i	x
C=C(CN(C)C)C(=O)c1ccc(C)cc1C	2.9µM*	1%	-3	u	u	5.8µM*
CCOC(=O)c1c(NC(=O)c2ccccc2Cl)sc2c1CCCC2	x	x	x	i	i	x
COc1ccc(/C=C2\SC(=O)N(CCNC(=O)C3CCN(S(=O)(=O)c4cccs4)CC3)C2=O)cc1	-7%	-8%	-7	15µM*	i	-15%
CN(C)N1C(N)=C(C#N)C(c2ccc3c(c2)OCO3)C2=C1CC(C)(C)CC2=O (configuration not stated)	-7%	3%	-1	i	i	2%
COC(=O)c1ccc(C(=O)NC2CCCc3c2cnn3-c2ccc(C)c(C)c2)cc1 (configuration not stated)	2.3µM*	x	4	5.2µM*	1.6µM*	6.5µM*
CCCCC1(Cc2ccc([N+](=O)[O-])cc2)C(=O)N(c2ccccc2)N(c2ccccc2)C1=O	u	-2%	-3	16µM*	u	14%
COc1cccc(C(=O)SC2=NCCS2)c1	15µM*	3%	2	i	i	0%
Cc1ccccc1NC(=S)NCc1ccc2[nH]c3c(c2c1)CCCC3	6.5µM*	-15%	-1	i	i	u
C=CC[C@]12CC=CC(=O)[C@@]1(O)O[C@H](c1ccc(OC)c(OC)c1)[C@H]2C	6.5µM*	10%	-12	u	u	u
Cc1ccc(NC(=O)Cn2c(=O)oc3cc(S(=O)(=O)N4CCC(C)CC4)ccc32)cc1C	21µM*	-3%	6	u	u	u
COc1cccc(-n2nnnc2SCC(=O)NC2CCCCC2)c1	9%	1%	-8	i	i	2%
Cc1nn(C)c2c1c(C(F)(F)F)cc(=O)n2C(C)C(=O)NCCc1ccccc1 (configuration not stated)	x	x	x	i	i	x
COc1ccc2c(c1)CCC1=C2NC(=S)NC1c1ccc(N(C)C)cc1 (configuration not stated)	21µM*	15%	-28	u	u	12%
